Data: PubChem BioAssay
The source made the active and inactive calls. Unless noted, how the calls were made is not given here.

Assays:
[1] = anti-His antibody binders, primary screen, artefact control for SMM control protein annotation, biochemical, small-molecule microarray, 635 nm fluorescence (AID 1128); conditions: anti-His Alexa647 antibody binding, higher = more signal;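 further: score merges feature fluorescence with signal-to-noise for each printed compound spot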
[2] = test system: Human papillomavirus type 1a E7 protein (residues 1-88); test: HPV1a E7 small-molecule binders, primary screen, biochemical, small-molecule microarray, residues 1-88, 635 nm (AID 1129); conditions: small-molecule microarray binding, fluorescence 635 nm; higher = more signal
[3] = target: Focal adhesion kinase 1 (Homo sapiens) (UniProt Q05397); test: small-molecule microarray binders of FAK, primary screen, biochemical, 635/667 nm fluorescence, BSA, DTT (AID 1130); conditions: PTK2 binding, 635 nm fluorescence, higher = more signal;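 further: composite of spot emission at 667 nm and signal to noise over triplicate slides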
Sequence of Focal adhesion kinase 1 (Homo sapiens) (Q05397 whole entry, looked up): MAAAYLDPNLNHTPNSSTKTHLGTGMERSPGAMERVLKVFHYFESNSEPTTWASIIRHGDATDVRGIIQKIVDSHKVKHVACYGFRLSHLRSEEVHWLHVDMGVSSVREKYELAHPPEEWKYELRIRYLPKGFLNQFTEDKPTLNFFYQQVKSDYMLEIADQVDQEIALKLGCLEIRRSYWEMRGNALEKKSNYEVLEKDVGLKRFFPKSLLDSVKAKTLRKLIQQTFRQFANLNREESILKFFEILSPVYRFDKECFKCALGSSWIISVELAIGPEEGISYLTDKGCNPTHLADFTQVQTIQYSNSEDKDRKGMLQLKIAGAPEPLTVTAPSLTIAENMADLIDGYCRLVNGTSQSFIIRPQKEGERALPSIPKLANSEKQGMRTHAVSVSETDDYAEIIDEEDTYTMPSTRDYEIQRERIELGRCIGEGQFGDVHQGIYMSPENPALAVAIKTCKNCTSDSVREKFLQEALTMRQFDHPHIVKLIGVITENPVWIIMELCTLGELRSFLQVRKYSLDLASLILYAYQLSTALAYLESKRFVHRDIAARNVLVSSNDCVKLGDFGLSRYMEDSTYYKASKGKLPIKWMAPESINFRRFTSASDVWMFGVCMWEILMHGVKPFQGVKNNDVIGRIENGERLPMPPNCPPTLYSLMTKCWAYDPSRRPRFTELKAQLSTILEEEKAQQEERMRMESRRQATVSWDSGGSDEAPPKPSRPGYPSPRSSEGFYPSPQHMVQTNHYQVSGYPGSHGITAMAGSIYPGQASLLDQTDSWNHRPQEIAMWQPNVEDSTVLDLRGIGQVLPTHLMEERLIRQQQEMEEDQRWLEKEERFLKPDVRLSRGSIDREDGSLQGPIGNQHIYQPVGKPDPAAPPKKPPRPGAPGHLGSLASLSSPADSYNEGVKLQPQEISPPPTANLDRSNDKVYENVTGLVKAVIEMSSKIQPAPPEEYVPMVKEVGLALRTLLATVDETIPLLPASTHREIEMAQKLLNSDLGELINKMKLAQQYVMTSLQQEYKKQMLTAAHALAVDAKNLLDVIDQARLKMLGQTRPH

[4] = test system: Fibrinogen (Alexa647-labelled); test: fibrinogen binders on compound microarrays, profiling panel, artefact control for SMM control-protein annotation, biochemical, small-molecule microarray, 635/667 nm fluorescence (AID 1131); conditions: fibrinogen-A647 binding fluorescence, higher = more signal;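 further: z-score merges 667 nm fluorescence with per-spot signal-to-noise over triplicate slides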
[5] = target: Follistatin (Homo sapiens) (UniProt P19883); test: follistatin binders on small-molecule microarrays, primary screen, biochemical, small-molecule microarray, 635/667 nm fluorescence (AID 1132); conditions: FST binding, 635 nm fluorescence, higher = more signal
Sequence of Follistatin (Homo sapiens) (P19883 whole entry, looked up): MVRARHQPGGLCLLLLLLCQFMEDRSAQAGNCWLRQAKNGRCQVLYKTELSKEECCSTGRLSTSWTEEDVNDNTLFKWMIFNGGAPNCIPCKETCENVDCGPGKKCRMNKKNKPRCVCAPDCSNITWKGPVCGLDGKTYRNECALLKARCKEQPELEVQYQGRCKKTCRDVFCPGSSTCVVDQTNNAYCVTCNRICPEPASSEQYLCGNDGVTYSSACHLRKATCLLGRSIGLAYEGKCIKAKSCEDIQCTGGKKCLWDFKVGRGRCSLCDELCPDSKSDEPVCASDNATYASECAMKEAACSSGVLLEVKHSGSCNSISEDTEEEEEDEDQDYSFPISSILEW

[6] = target: Fibroblast growth factor 2 (Homo sapiens) (UniProt P09038); test: FGF2 binders on small-molecule microarrays, primary screen, biochemical, small-molecule microarray, 635/667 nm fluorescence (AID 1133); conditions: small-molecule microarray binding, FGF2, fluorescence 635/667; higher = more signal
Sequence of Fibroblast growth factor 2 (Homo sapiens) (P09038 whole entry, looked up): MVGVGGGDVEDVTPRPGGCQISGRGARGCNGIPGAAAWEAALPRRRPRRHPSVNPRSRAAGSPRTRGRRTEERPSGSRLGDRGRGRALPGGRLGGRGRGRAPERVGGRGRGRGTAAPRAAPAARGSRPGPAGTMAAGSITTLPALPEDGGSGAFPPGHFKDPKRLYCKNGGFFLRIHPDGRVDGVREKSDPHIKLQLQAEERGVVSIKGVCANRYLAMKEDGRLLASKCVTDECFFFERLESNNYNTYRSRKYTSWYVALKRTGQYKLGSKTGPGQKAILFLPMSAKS

[7] = mitochondrial membrane potential change in A549 cells, profiling panel, cell-based, JC-1 fluorescence, basal, 24 h, 100 nL (AID 1138); conditions: higher = more signal;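 further: A549 lung adenocarcinoma cells under basal conditions with no added stimulus; test concentration not given here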
Lefty1 = Lefty1 binders on small-molecule microarrays, primary screen, biochemical, small-molecule microarray, 635/667 nm fluorescence (AID 1139); conditions: small-molecule microarray binding, fluorescence 635/667; higher = more signal
[8] = test system: wheat germ agglutinin (Triticum aestivum), Alexa647-labelled; test: wheat germ agglutinin binders on compound microarrays, profiling panel, artefact control for SMM control-protein annotation, biochemical, small-molecule microarray, 635/667 nm fluorescence (AID 1140); conditions: WGA-A647 binding, 635 nm fluorescence, higher = more signal;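 further: score merges 667 nm feature emission with signal to noise over triplicate slides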
[9] = target: Luciferin 4-monooxygenase (Photinus pyralis) (UniProt P08659); test: firefly luciferase enzyme inhibitors, primary screen, biochemical, luminescence, purified enzyme, 2006 set (AID 1141); conditions: SteadyGlo luminescence, 30 min, higher = more signal, called active from +8 up or from −8 down;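 further: cell-free assay with purified firefly luciferase at 100 ng per well in PBS; test concentration not given here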
Sequence of Luciferin 4-monooxygenase (Photinus pyralis) (P08659 whole entry, looked up): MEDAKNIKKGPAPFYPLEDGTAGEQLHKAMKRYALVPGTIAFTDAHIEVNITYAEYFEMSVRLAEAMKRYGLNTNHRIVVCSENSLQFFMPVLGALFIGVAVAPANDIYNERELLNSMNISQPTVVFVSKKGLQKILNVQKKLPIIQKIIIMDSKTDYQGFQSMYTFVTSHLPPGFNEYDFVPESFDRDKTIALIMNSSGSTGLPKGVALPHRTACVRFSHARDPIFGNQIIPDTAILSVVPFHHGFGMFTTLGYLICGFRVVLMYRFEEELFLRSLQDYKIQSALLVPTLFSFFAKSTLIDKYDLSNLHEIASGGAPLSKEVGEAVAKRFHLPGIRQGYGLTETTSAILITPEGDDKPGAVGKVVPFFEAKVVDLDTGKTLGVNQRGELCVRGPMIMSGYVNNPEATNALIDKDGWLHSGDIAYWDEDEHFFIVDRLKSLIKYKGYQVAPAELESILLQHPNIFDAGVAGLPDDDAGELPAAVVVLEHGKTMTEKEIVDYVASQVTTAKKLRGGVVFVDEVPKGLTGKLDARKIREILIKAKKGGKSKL

[10] = test system: Wnt5a (protein binding on small-molecule microarray); test: Wnt5a binders on small-molecule microarray, primary screen, biophysical, 635/667 nm fluorescence (AID 1142); conditions: 635 nm fluorescence, higher = more signal;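 further: fluorescence read at 667 nm with signal to noise per printed feature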
[11] = cell viability in Huh7 cells, primary screen, cytotoxicity control for HCV replication inhibitor project, CellTiter-Glo luminescence, basal, 48 h (AID 1143); conditions: Huh7 HCV replicon, higher = more signal, called active from +8 up or from −8 down;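 further: Huh7 hepatoma cells carrying a hepatitis C replication reporter with no stimulus; test concentration not given here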
[12] = P. aeruginosa biofilm formation inhibitors, primary screen, PAO1 strain, BacTiter-Glo luminescence, LB-PBS (AID 1144); conditions: 12 h, higher = more signal
[13] = CREB reporter modulators without forskolin, primary screen, cell-based, PC12, CRE-LacZ reporter, unstimulated (AID 1145); conditions: no forskolin, luminescence, 4.5 h, higher = more signal, called active from +8 up or from −8 down
[14] = CREB reporter modulators under forskolin, primary screen, cell-based, PC12, CRE-LacZ reporter, forskolin-stimulated (AID 1146); conditions: luminescence, 4.5 h, higher = more signal, called active from +8 up or from −8 down;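 further: PC12 cells with 6xCRE LacZ reporter stimulated by forskolin 10 µM; beta-galactosidase reporter signal reflecting CREB driven transcription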
[15] = target: Streptavidin (Streptomyces avidinii) (UniProt P22629); test: streptavidin binders on small-molecule microarray, primary screen, artefact control for SMM compound annotation, biophysical, 635/667 nm fluorescence (AID 1147); conditions: streptavidin binding, higher = more signal;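 further: signal reflects streptavidin binding to arrayed compounds as a control protein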
Sequence of Streptavidin (Streptomyces avidinii) (P22629 whole entry, looked up): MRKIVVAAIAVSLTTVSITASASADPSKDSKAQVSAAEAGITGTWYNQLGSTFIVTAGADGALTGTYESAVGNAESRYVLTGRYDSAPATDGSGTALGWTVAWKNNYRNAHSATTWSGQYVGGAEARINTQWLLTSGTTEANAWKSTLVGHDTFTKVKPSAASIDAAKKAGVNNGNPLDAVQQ

[16] = small-molecule binders of probe aInhba, primary screen, biochemical, small-molecule microarray, 635/667 nm fluorescence (AID 1148); conditions: higher = more signal;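 further: score merges 667nm spot fluorescence with signal-to-noise for antibody binding to printed compounds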
Torsin-1A (Homo sapiens) [17] = target: Torsin-1A (Homo sapiens) (UniProt O14656); test: torsin A binders from cell lysate, primary screen, small-molecule microarray, wild-type, 635/667 nm (AID 1149); conditions: COS7 hTOR1A-WT lysate, 635 nm fluorescence, higher = more signal
Sequence of Torsin-1A (Homo sapiens) (O14656 whole entry, looked up): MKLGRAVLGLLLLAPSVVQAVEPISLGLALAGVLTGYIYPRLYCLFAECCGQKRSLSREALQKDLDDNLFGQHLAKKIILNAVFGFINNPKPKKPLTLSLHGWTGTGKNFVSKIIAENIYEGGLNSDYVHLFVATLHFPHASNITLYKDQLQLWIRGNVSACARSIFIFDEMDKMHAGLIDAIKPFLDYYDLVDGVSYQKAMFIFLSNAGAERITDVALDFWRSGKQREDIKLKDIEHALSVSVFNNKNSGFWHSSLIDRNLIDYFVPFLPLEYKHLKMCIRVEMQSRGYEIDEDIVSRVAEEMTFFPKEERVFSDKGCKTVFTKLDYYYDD

Torsin-1A (Homo sapiens) [18] = target: Torsin-1A (Homo sapiens) (UniProt O14656); test: small-molecule binders of mutant TOR1A in lysate, primary screen, cell lysate, small-molecule microarray, COS7 lysate, 635/667 nm fluorescence (AID 1150); conditions: COS7 hTOR1A mutant lysate, 635 nm fluorescence, higher = more signal;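 further: score pools 667 nm emission and signal to noise measuring lysate protein binding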
[19] = test system: Sonic hedgehog protein (Shh); test: small-molecule binders of Shh protein, primary screen, biochemical, small-molecule microarray, 635/667 nm fluorescence (AID 1151); conditions: small-molecule microarray binding, 635 nm fluorescence; higher = more signal;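 further: Shh protein binding to compounds spotted on small-molecule microarray slides; score combines spot fluorescence intensity with signal-to-noise across triplicate slides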

Structure (SMILES) | composite z-score [1] | composite z-score [2] | composite z-score [3] | composite z-score [4] | composite z-score [5] | composite z-score [6] | z-score [7] | composite z-score (Lefty1) | composite z-score [8] | z-score [9] | composite z-score [10] | z-score [11] | z-score [12] | z-score [13] | z-score [14] | composite z-score [15] | composite z-score [16] | composite z-score (Torsin-1A (Homo sapiens) [17]) | composite z-score (Torsin-1A (Homo sapiens) [18]) | composite z-score [19]
COCCCNC(=O)[C@@]1(Cc2ccccc2CN=[N+]=[N-])N=C(c2ccc(OCCCO)cc2)O[C@H]1c1ccccc1N=[N+]=[N-] | 2.29 | 1.19 | 0.543 | 0.931 | 1.35 | 1.18 | 3.53 | 0.0538 | 1.2 | -4.87 (inactive) | 1.08 | -4.47 (inactive) | -0.867 (inactive) | -0.207 (inactive) | -0.834 (inactive) | 1.37 | 0.786 | 0.0556 | 0.516 | 0.341
COCCOC(=O)N1C(=O)[C@@]2(c3cc(C#CC4(O)CCCCCC4)ccc31)[C@H](C(=O)NC[C@H](O)c1ccccc1)[C@H]1C(=O)O[C@H](c3ccccc3)[C@H](c3ccccc3)N1[C@@H]2c1ccc(OCCO)cc1 | 0.726 | 1.21 | 0.444 | 0.95 | 0.822 | 0.94 | -1.49 | 0.473 | 0.357 | 0.531 (inactive) | -0.0894 | -3.38 (inactive) | -0.401 (inactive) | -0.285 (inactive) | 0.0759 (inactive) | -0.0815 | 0.217 | 0.0969 | 0.124 | 1.72
CC(C)N1C(=O)c2ccccc2[C@](C)(C(=O)O)[C@@H]1c1ccc(CO)cc1 | 0.181 | -1.44 | -0.0258 | -1.34 | -0.509 | -0.977 | -0.359 | -0.82 | -0.36 | 0.883 (inactive) | -0.654 | -0.328 (inactive) | 0.00934 (inactive) | -0.206 (inactive) | 0.552 (inactive) | -0.603 | -0.148 | -1.03 | -0.792 | -1.02
C[C@H]1NC(=O)C([C@@H](C)OCc2ccccc2)NC(=O)[C@@]23C(=O)N[C@@H](Cc4ccccc4)C2[C@H](C)[C@@]2(C)O[C@H]2C3/C=C/CC/C=C/CNC1=O (stereo not given in full) | -0.342 | -0.413 | -0.305 | 0.42 | 0.607 | 0.588 | -0.198 | 0.331 | 0.384 | -0.749 (inactive) | -0.108 | -1.24 (inactive) | 1.27 (inactive) | 4.21 (inactive) | -1.16 (inactive) | -0.0311 | -0.122 | -0.0252 | 0.212 | 0.778
CCC[C@@H]1C[C@@]1(CCC)[C@@H](NC(=O)c1ccco1)c1ccc(Cl)cc1 | -0.348 | -1.71 | -0.386 | -0.495 | -0.388 | -0.882 | 0.523 | -0.769 | -0.493 | -0.31 (inactive) | -0.114 | -2.99 (inactive) | 0.789 (inactive) | 0.58 (inactive) | 0.974 (inactive) | -0.489 | 0.0074 | -1.5 | -0.94 | -0.323
CCOC(=O)C1=CC[C@@H](c2cccc(Br)c2)N(S(=O)(=O)c2ccc(C)cc2)[C@H]1c1ccc([N+](=O)[O-])cc1 | 0.822 | 1.22 | 0.359 | 1.01 | 0.782 | 0.873 | 1.99 | 0.726 | 0.743 | 1.96 (inactive) | 0.559 | -2.18 (inactive) | -0.314 (inactive) | -0.63 (inactive) | 0.115 (inactive) | 1.22 | 0.157 | 0.907 | 0.469 | 0.778
CC(C)CNC(=O)[C@@]1(C)c2ccccc2C(=O)N(Cc2ccccc2)[C@H]1c1ccc(CO)cc1 | -0.97 | -0.955 | -0.846 | -1.84 | -0.976 | -1.27 | -0.504 | -2.25 | -1.4 | 0.182 (inactive) | -0.368 | 0.0572 (inactive) | 0.789 (inactive) | 0.531 (inactive) | 0.172 (inactive) | -1.18 | -0.331 | -1.5 | -0.742 | -1.02
COc1ccc(C(=O)Nc2ccc(CN3C(=O)[C@@]4(O[C@@H](CC(=O)N5Cc6ccccc6C[C@H]5CO)[C@H]([Si](C)(C)c5ccc(OC)cc5)[C@H]4C)c4ccccc43)cc2)cc1 | 0.299 | 1.13 | 1.2 | 0.724 | 1.33 | 1.33 | 1.29 | 1.62 | 0.365 | 0.0093 (inactive) | 0.206 | -3.32 (inactive) | 0.127 (inactive) | 0.381 (inactive) | 0.281 (inactive) | -0.145 | -0.154 | 1.31 | 0.002 | 1.62
COCCOC(=O)N1C(=O)[C@@]2(c3cc(C#CC4(O)CCCCCC4)ccc31)[C@H](C(=O)N1CCc3cc(OC)c(OC)cc3C1)[C@H]1C(=O)O[C@H](c3ccccc3)[C@H](c3ccccc3)N1[C@@H]2c1ccccc1OCCO | 1.07 | 1.17 | 0.32 | 0.608 | 1.36 | 1.48 | -0.651 | 1.28 | 0.859 | -1.72 (inactive) | 0.855 | -2.18 (inactive) | 1.66 (inactive) | 0.0736 (inactive) | 3.93 (inactive) | 0.149 | 0.448 | 0.0869 | 0.326 | 1.29
C=C(C)[C@@H]1CC=C(C(O)C2C=CC3C(=O)N(C4CCCCC4)C(=O)C3N2Nc2ccc(OC)cc2)CC1 (stereo not given in full) | 0.736 | 1.21 | 0.589 | 1 | 1.17 | 0.723 | 0.677 | 0.606 | 0.46 | -0.392 (inactive) | 0.187 | -1.7 (inactive) | -0.645 (inactive) | 0.369 (inactive) | -0.317 (inactive) | 1.12 | -0.0521 | -0.0445 | 0.6 | 0.966
